hcDAF12 agonist: H. contortus DAF-12 nuclear receptor activators, primary screen, cell-based, luminescence, HEK293, lit1-tk-luc reporter | AID 652067, 2013 | activation, % at 6.8 µM | HEK293 hcDAF-12 lit1-tk-luc reporter; 0% DMSO, 100% Δ7-dafachronic acid | actives 1.4% (n = 370,000);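 active = activation above the mean of all tested compounds plus 3 SD, cut at about 5.5% in these data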;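 also: 100% = response to 3 µM Δ7-dafachronic acid high control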
DAX1 inh: DAX1 (NR0B1) inhibitors on StAR promoter, primary screen, cell-based, luminescence, SF-1 (NR5A1), full-length DAX-1; inhibition, % at 6.8 µM; HEK293T StAR-luciferase reporter, SF-1/DAX-1 repression relief; actives 1.1% (n = 370,000);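 active = inhibition above the mean over all tested compounds plus 3 SD, cut at about 3.6% in these data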;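 also: 0% = DAX-1 cells with DMSO and 100% = cells lacking DAX-1 with DMSO; higher inhibition means more luminescence from relief of DAX-1 repression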
hgDAF-12 ag: H. glycines DAF-12 receptor agonists, primary screen, cell-based, luminescence, HEK293, GAL4 fusion, UAS-luciferase | Nuclear hormone receptor DAF-12 (Heterodera glycines), GAL4 fusion | HEK293 GAL4-hgDAF12 UAS-luciferase reporter, agonist luminescence; normalized to butyrate control | activation, % at 6.8 µM | actives 1.8% (n = 370,000);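 active = activation above a cutoff set at the mean of all screened compounds plus 3 SD, cut at about 10% in these data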;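 also: 0% = DMSO wells and 100% = sodium butyrate wells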
ssDAF12 agonist: S. stercoralis DAF-12 nuclear receptor activators, primary screen, cell-based, luminescence, HEK293, GRIP1 co-expression, lit1-tk-luc; HEK293 ssDAF-12/GRIP1 lit1-tk-luc reporter; % of 3 µM dafachronic acid response; activation, % at 6.8 µM; actives 1% (n = 370,000); AID 652126, 2013;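 active = activation above the mean over all tested compounds plus 3 SD, cut at about 0.9% in these data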;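 also: 0% = DMSO-only wells and 100% = 3 µM delta7-dafachronic acid wells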
SMARCA2 activ: SMARCA2 (BRM) function activators, primary screen, cell-based, luminescence, high throughput | actives 1% (n = 370,000) | activation, % at 9.1 µM | MG213 cells, MMTV-luciferase reporter, dexamethasone, overnight; in the data active = activation above about 7.8%;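 also: 0% = vehicle wells and 100% = reference activator wells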
Numbers without * were called inactive. In the library only some 4.2% were active in any assay of this set; here they are far more common.

Screening CCN(CC)CC(=O)NCc1cc(-c2ccc(OC)cc2)no1 returned hcDAF12 agonist -1, DAX1 inh 1, hgDAF-12 ag -1, ssDAF12 agonist -1 and SMARCA2 activ 1.
For CCc1nc2ccc(C(=O)NCCc3c[nH]c4ccccc34)cn2c1N(C)CCCc1ccccc1 the results were hcDAF12 agonist 0, DAX1 inh -1, hgDAF-12 ag 2, ssDAF12 agonist -1 and SMARCA2 activ -5.
For O=C(N/N=C/c1cn(-c2ccccc2)nc1-c1cccnc1)c1ccccc1 the results were hcDAF12 agonist -3, DAX1 inh -1, hgDAF-12 ag 3, ssDAF12 agonist -3 and SMARCA2 activ 4.
For CCOc1ccc(NC(=O)CN2C(=O)c3cccc4cccc2c34)cc1 the results were hcDAF12 agonist 4, DAX1 inh 3, hgDAF-12 ag 12*, ssDAF12 agonist 0 and SMARCA2 activ 3.
Screening Cc1cc(C=C(C#N)C#N)c(C)n1-c1ccccc1 returned hcDAF12 agonist 1, DAX1 inh 0, hgDAF-12 ag 1, ssDAF12 agonist -1 and SMARCA2 activ 0.
O=C(Nc1nccs1)c1ccc(Br)o1 was read as hcDAF12 agonist 5.8*, DAX1 inh 1, hgDAF-12 ag 8, ssDAF12 agonist -1 and SMARCA2 activ 5.
`CCN1CCN(c2cc3c(nn2)Oc2ccccc2N3C)CC1` gave hcDAF12 agonist 4, DAX1 inh 3, hgDAF-12 ag 12*, ssDAF12 agonist -1 and SMARCA2 activ 5.
For COc1ccc(OC)c(S(=O)(=O)N2CCCC(C(=O)N3CCN(Cc4ccccc4)CC3)C2)c1 (stereo not drawn) the results were hcDAF12 agonist -1, DAX1 inh -2, hgDAF-12 ag -3, ssDAF12 agonist -1 and SMARCA2 activ -7.
`Cc1ccccc1C(=O)NC1CCCCN(Cc2cccc(C(F)(F)F)c2)C1=O` (stereo not drawn) gave hcDAF12 agonist -2, DAX1 inh 0, hgDAF-12 ag 3, ssDAF12 agonist -1 and SMARCA2 activ -3.
N=c1c2c(-c3ccccc3)c(-c3ccccc3)n(CCc3ccccc3)c2ncn1CCO was read as hcDAF12 agonist 0, DAX1 inh -2, hgDAF-12 ag 1, ssDAF12 agonist -1 and SMARCA2 activ 3.
For Cc1ccccc1-c1cc2c(c3c1ccn3C)C1CCC2O1 (stereo not drawn) the results were hcDAF12 agonist 1, DAX1 inh 3.8*, hgDAF-12 ag 0, ssDAF12 agonist -1 and SMARCA2 activ 5.
For Cc1nn(-c2ccccn2)c2c1-c1nc(N3CCOCC3)ncc1CC2 the results were hcDAF12 agonist -2, DAX1 inh 0, hgDAF-12 ag 0, ssDAF12 agonist -1 and SMARCA2 activ 1.
For O=C(CSc1ccc(-c2ccccc2)nn1)c1cccs1 the results were hcDAF12 agonist 1, DAX1 inh 1, hgDAF-12 ag 12*, ssDAF12 agonist -1 and SMARCA2 activ 7.
`Cc1cccc(-n2nnc(C(=O)Nc3ccc(F)cc3)c2N)c1` gave hcDAF12 agonist 3, DAX1 inh 2, hgDAF-12 ag 12*, ssDAF12 agonist 0 and SMARCA2 activ 1.
For Cc1ncsc1C(=O)Nc1nc2c(s1)CC(C)CC2 (stereo not drawn) the results were hcDAF12 agonist 3, DAX1 inh 3, hgDAF-12 ag 13*, ssDAF12 agonist 0 and SMARCA2 activ 5.
Screening CC(C)CNC(=O)OCc1cn(Cc2cccc(C(F)(F)F)c2)nn1 returned hcDAF12 agonist 0, DAX1 inh 1, hgDAF-12 ag -4, ssDAF12 agonist 0 and SMARCA2 activ -1.
`CC(=O)OCCCN(C)CC/C=C1/c2ccccc2CSc2ccccc21` gave hcDAF12 agonist -1, DAX1 inh 0, hgDAF-12 ag 0, ssDAF12 agonist 1.0* and SMARCA2 activ -1.
CC(C)Cc1nnc(NC(=O)CCC(=O)Nc2ccccc2)s1 was read as hcDAF12 agonist 0, DAX1 inh 3.6*, hgDAF-12 ag 6, ssDAF12 agonist -1 and SMARCA2 activ -2.
For O=C(Cc1c[nH]c2ccccc12)Nc1ccc(Nc2cccnc2)c(-c2ccc(-c3ccccc3)cc2F)c1 the results were hcDAF12 agonist 5.7*, DAX1 inh -2, hgDAF-12 ag -1, ssDAF12 agonist 0 and SMARCA2 activ -3.
Screening Cc1cccc(NC(=O)NCCN2C(=O)C3C4C=CC(C4)C3C2=O)c1 (stereo not drawn) returned hcDAF12 agonist 0, DAX1 inh 1, hgDAF-12 ag 11*, ssDAF12 agonist -1 and SMARCA2 activ -1.
For CC(C)(C)c1ccc(-c2nnc(SCC(=O)Nc3ccc(S(=O)(=O)Nc4nccs4)cc3)n2Cc2ccco2)cc1 the results were hcDAF12 agonist -1, DAX1 inh -1, hgDAF-12 ag -2, ssDAF12 agonist -1 and SMARCA2 activ -4.
`COc1cc(NC(=O)c2cc(C3CC3)on2)c(OC)cc1Cl` gave hcDAF12 agonist 6.4*, DAX1 inh -1, hgDAF-12 ag 4, ssDAF12 agonist 0 and SMARCA2 activ 1.
`CCOC(=O)/C(C#N)=C/Nc1ccccc1OC` gave hcDAF12 agonist 3, DAX1 inh 1, hgDAF-12 ag 13*, ssDAF12 agonist 0 and SMARCA2 activ 4.
For Cc1ccc2c(c1)C1CS(=O)(=O)N(CC(C)C)C(=O)N1C2 (stereo not drawn) the results were hcDAF12 agonist 4, DAX1 inh 3, hgDAF-12 ag 9, ssDAF12 agonist -1 and SMARCA2 activ 7.
Screening Cc1nn(Cc2c(F)c(F)c(F)c(F)c2F)c(C)c1NC(=O)c1ccc(COc2cc(Cl)ccc2Cl)cc1 returned hcDAF12 agonist 0, DAX1 inh 1, hgDAF-12 ag 10, ssDAF12 agonist 3.4* and SMARCA2 activ 4.
`COc1ccc(CN2C(=O)N3Cc4ccc(C)cc4C3CS2(=O)=O)cc1` (stereo not drawn) gave hcDAF12 agonist 0, DAX1 inh -1, hgDAF-12 ag 1, ssDAF12 agonist -1 and SMARCA2 activ 4.
For c1ccc(-c2ccc(OCCCNC3CCCC3)cc2)cc1 the results were hcDAF12 agonist 0, DAX1 inh 0, hgDAF-12 ag -1, ssDAF12 agonist -1 and SMARCA2 activ -3.
For CCC(C)c1ccc(NC(=O)c2ccco2)cc1 (stereo not drawn) the results were hcDAF12 agonist 3, DAX1 inh 3, hgDAF-12 ag 11*, ssDAF12 agonist 0 and SMARCA2 activ 5.
Screening CCOc1ccc(-c2cc(C(=O)N3CCN(C)CC3)c3ccccc3n2)cc1 returned hcDAF12 agonist 2, DAX1 inh 1, hgDAF-12 ag 5, ssDAF12 agonist 1 and SMARCA2 activ 1.
